Several values for one entry are separate records, joined by “and”; a condition that tells them apart may be missing. Equal entries are not always repeated. In all, about 360,000 compounds went through this assay and about 340 (0.094%) were called active. Rule as the data show it: active = inhibition above about 40%; inconclusive = no clear call, values can overlap the other calls; inactive = below that. What follows is part of a selection rich in actives, with near analogues and random picks from the rest. Some structures have more than one record in an assay (separate samples or runs), and their calls can disagree.
System: 7,8-diaminopelargonic acid synthase BioA (Mycobacterium tuberculosis)
Experiment: M. tuberculosis BioA enzyme inhibitors, primary screen, biochemical, plate reader, single point, HTS (AID 602481)
Settings: purified M. tuberculosis BioA enzyme, at 9.99 µM, stronger effect = higher value

**Q.** With `O=C(C[C@@H]1C=C[C@@H](NC(=O)C2CC2)[C@H](CO)O1)NCCCN1CCOCC1` as the molecule, how does the inhibition read?
**A.** -6.18% (inactive)

**Q.** With `CO[C@@H](CN(C)S(=O)(=O)c1ccc(C)cc1)[C@@H](C)CN([C@@H](C)CO)S(=O)(=O)c1cccc(Cl)c1` as the molecule, how does the inhibition read?
**A.** -0.469% (inactive)

**Q.** With `CC(=O)OCC(=O)C1(O)CCC2C3CC(C)C4=CC(=O)CCC4(C)C3C(O)CC21C` (stereo not given) as the molecule, how does the inhibition read?
**A.** -0.825% (inactive)

**Q.** Which inhibition does the source give for `COCC(=O)Nc1ccc2c(c1)OC[C@@H](C)N(Cc1ccccn1)C[C@H](C)[C@@H](OC)CN(C)C2=O` here?
**A.** -0.629% (inactive)

**Q.** Which inhibition does the source give for `C[C@H](CO)N1C[C@H](C)[C@H](CN(C)Cc2cccc(C(=O)O)c2)Oc2ncc(-c3ccccc3F)cc2C1=O` here?
**A.** -3.23% (inactive)

**Q.** Which inhibition does the source give for `O=C(C[C@@H]1C[C@@H]2c3cc(NC(=O)C4CCC4)ccc3O[C@@H]2[C@@H](CO)O1)NCc1ccccc1` here?
**A.** -1.79% (inactive)

**Q.** `CO[C@@H]1CN(C)C(=O)c2cc(NC(=O)c3cnccn3)ccc2OC[C@@H](C)N(C(=O)C2CC2)C[C@@H]1C` was tested. Which inhibition did it give?
**A.** 9.9% (inactive)

**Q.** `Cc1nc(=O)c(-c2ccccc2)c(C)n1-c1ccc(Br)cc1` was tested. Which inhibition did it give?
**A.** 42.7% (active)

**Q.** Which inhibition does the source give for `C=C(C)CSc1nc(N)c2c3c(sc2n1)CCC3` here?
**A.** 54.5% (active)

**Q.** How did the inhibition turn out when `CN(C)CC(=O)N1[C@H](C(=O)NC2CCC2)[C@@H](CO)[C@@H]2Cn3c(ccc(-c4ccc(F)cc4)c3=O)[C@@H]21` was run?
**A.** -3.07% (inactive)

**Q.** For `CCCN(C)C[C@@H]1OCc2cnnn2CCCC(=O)N([C@H](C)CO)C[C@@H]1C`, which inhibition is on record?
**A.** -0.996% (inactive)

**Q.** With `O=C(NCC[C@@H]1CC[C@H](NS(=O)(=O)c2cccc(F)c2)[C@H](CO)O1)c1cnccn1` as the molecule, how does the inhibition read?
**A.** 2.18% (inactive)

**Q.** How did the inhibition turn out when `O=C(C1CCCC1)N1[C@H](CO)[C@@H]2c3ccccc3N(S(=O)(=O)c3ccccc3)C[C@@H]21` was run?
**A.** 6.11% (inactive)

**Q.** With `Cc1noc(C)c1NC(=O)N(C)C[C@H]1Oc2ccc(NC(=O)Nc3ccc(C(F)(F)F)cc3)cc2CC(=O)N([C@@H](C)CO)C[C@@H]1C` as the molecule, how does the inhibition read?
**A.** -2.44% (inactive)

**Q.** With `C[C@@H]1CCCCO[C@H](CN(C)C)[C@@H](C)CN([C@H](C)CO)C(=O)c2cc(N(C)C)ccc2O1` as the molecule, how does the inhibition read?
**A.** -0.059% (inactive)

**Q.** `O=C(CSc1n[nH]c(-c2cccnc2)n1)Nc1ccnc2ccccc12` was tested. Which inhibition did it give?
**A.** 46% (active)

**Q.** With `CCC(CO)Oc1cc(NC(=O)c2cccc(F)c2)c2ncn(C(C)C)c2c1` (stereo not given) as the molecule, how does the inhibition read?
**A.** 20.8% (inactive) and 67.8% (active)

**Q.** For `CC(C)Oc1ccc(Cc2n[nH]c(=S)n2Cc2ccccc2)cc1Cl`, which inhibition is on record?
**A.** 0.831% (inactive)

**Q.** With `Cc1cc(=O)oc2c(C)c(OC(C)C(=O)NC3CCN(Cc4ccccc4)CC3)ccc12` (stereo not given) as the molecule, how does the inhibition read?
**A.** -3.72% (inactive)

**Q.** With `CCCc1cn(CC[C@@H]2CC[C@@H](NC(=O)CCN3CCCCC3)[C@H](CO)O2)nn1` as the molecule, how does the inhibition read?
**A.** -2.51% (inactive)

**Q.** For `CC(C)CC#Cc1cnc2c(c1)C(=O)N([C@@H](C)CO)C[C@H](C)[C@@H](CN(C)Cc1ccccc1C(=O)O)O2`, which inhibition is on record?
**A.** -0.715% (inactive)

**Q.** With `Cc1noc(C)c1S(=O)(=O)Nc1ccc2c(c1)C(=O)N([C@H](C)CO)C[C@H](C)[C@H](CN(C)C(=O)NC1CCCCC1)OCCCC[C@H](C)O2` as the molecule, how does the inhibition read?
**A.** -0.981% (inactive)

**Q.** `CO[C@H]1CN(C)C(=O)c2ccc(NC(C)=O)cc2OC[C@@H](C)NC[C@H]1C` was tested. Which inhibition did it give?
**A.** -1.23% (inactive)

**Q.** For `CN(C)CC(=O)Nc1ccc2c(c1)[C@@H]1C[C@H](CC(=O)NCC3CC3)O[C@@H](CO)[C@@H]1O2`, which inhibition is on record?
**A.** -1.45% (inactive)

**Q.** With `C[C@@H]1CN([C@@H](C)CO)C(=O)Cc2cc(NC(=O)CCCCCC(=O)Nc3ccccc3N)ccc2O[C@H]1CN(C)Cc1ccc(Cl)c(Cl)c1` as the molecule, how does the inhibition read?
**A.** -3.74% (inactive)

**Q.** Which inhibition does the source give for `Cc1ccc(S(=O)(=O)Nc2ccc3c(c2)CC(=O)N([C@@H](C)CO)C[C@H](C)[C@H](CN(C)Cc2ccc(C(=O)Nc4ccccc4N)cc2)O3)cc1` here?
**A.** -1.91% (inactive)

**Q.** For `CN1CCC(=NNC(=O)c2ccc(N(Cc3ccc(Cl)cc3)S(C)(=O)=O)cc2)CC1`, which inhibition is on record?
**A.** -0.516% (inactive)

**Q.** With `C[C@H](CO)N1C[C@H](C)[C@@H](CN(C)C)Oc2ccc(NS(=O)(=O)c3cccs3)cc2C1=O` as the molecule, how does the inhibition read?
**A.** 2.81% (inactive)

**Q.** Which inhibition does the source give for `CN(C)CC(=O)N1CCCCN2[C@@H](CO)[C@H](c3ccc(-c4cccnc4)cc3)[C@@H]2C1` here?
**A.** 0.035% (inactive)

**Q.** Which inhibition does the source give for `C[C@H]1CN([C@@H](C)CO)C(=O)c2cc(Br)cnc2O[C@H]1CN(C)CC1CCCC1` here?
**A.** -0.484% (inactive)

**Q.** For `CC(=O)O[C@]1(C(C)=O)CC[C@H]2[C@@H]3C=C(C)C4=CC(=O)CC[C@]4(C)[C@H]3CC[C@@]21C`, which inhibition is on record?
**A.** 13.2% (inactive) and 51.3% (active)

**Q.** How did the inhibition turn out when `COc1ccccc1-c1n[nH]nc1C1=CC(=O)CC(C)(C)C1` was run?
**A.** -1.72% (inactive)

**Q.** `COCC#Cc1cnc2c(c1)C(=O)N([C@H](C)CO)C[C@H](C)[C@H](CN(C)Cc1ccc(-c3ccccc3)cc1)O2` was tested. Which inhibition did it give?
**A.** -2.84% (inactive)

**Q.** For `C=CCOc1nc2c(c(=O)n(C)c(=O)n2C)n1Cc1ccc(Cl)cc1Cl`, which inhibition is on record?
**A.** -1.57% (inactive)

**Q.** How did the inhibition turn out when `CO[C@@H](CN(C)S(=O)(=O)c1ccccc1)[C@@H](C)CN(Cc1ccccc1Cl)[C@H](C)CO` was run?
**A.** -0.143% (inactive)

**Q.** For `CNC(=O)C[C@H]1CC[C@@H]2[C@H](COc3ccc(NC(=O)Nc4cccc(F)c4)cc3C(=O)N2C)O1`, which inhibition is on record?
**A.** 32% (inactive)

**Q.** How did the inhibition turn out when `CCC(=O)N1[C@H](C(=O)NCc2ccc(F)cc2)[C@@H](CO)[C@@H]2Cn3c(ccc(C4=CCCCC4)c3=O)[C@@H]21` was run?
**A.** -2.21% (inactive)

**Q.** For `CC(=O)N[C@@H]1C=C[C@H](CC(=O)NCC2CCCCC2)O[C@H]1CO`, which inhibition is on record?
**A.** -0.006% (inactive)

**Q.** Which inhibition does the source give for `CN1C(=O)c2cc(NS(=O)(=O)c3ccc(F)cc3)ccc2OC[C@@H]2O[C@@H](CC(=O)O)CC[C@H]21` here?
**A.** 0.387% (inactive)

**Q.** Which inhibition does the source give for `CC(C)NC(=O)N1CCCCN2[C@@H](CO)[C@@H](c3ccc(C#C[C@@H](C)O)cc3)[C@@H]2C1` here?
**A.** 2.83% (inactive)

**Q.** `COc1ccc(S(=O)(=O)N(C)C[C@H]2Oc3c(NS(=O)(=O)c4ccc(F)cc4)cccc3C(=O)N([C@H](C)CO)C[C@H]2C)cc1` was tested. Which inhibition did it give?
**A.** -2.2% (inactive)

**Q.** `CC(=O)N(C)C[C@@H]1Oc2ncc(C#Cc3ccccn3)cc2C(=O)N([C@@H](C)CO)C[C@@H]1C` was tested. Which inhibition did it give?
**A.** -5.71% (inactive)

**Q.** For `C[C@@H]1CN([C@@H](C)CO)C(=O)c2cccc(NC(=O)c3ccc(-c4nccs4)cc3)c2O[C@@H]1CN(C)S(=O)(=O)c1ccccc1`, which inhibition is on record?
**A.** -1.38% (inactive)

**Q.** How did the inhibition turn out when `COc1ccc2c3c(c(=O)oc2c1OCC(=O)C(C)(C)C)CCCC3` was run?
**A.** 0.336% (inactive)

**Q.** `C[C@@H]1CCCCO[C@@H](CN(C)C(=O)Nc2ccc3c(c2)OCO3)[C@H](C)CN([C@H](C)CO)C(=O)c2cc(NC(=O)CCCN(C)C)ccc2O1` was tested. Which inhibition did it give?
**A.** 1.19% (inactive)

**Q.** For `CC(C)(C)[S@@](=O)N1Cc2cc(C(=O)N3CCCCC3)nc(-c3cccc(-c4cccc(C#N)c4)c3)c2[C@H]1CCO`, which inhibition is on record?
**A.** 0.956% (inactive)

**Q.** Which inhibition does the source give for `CCCN1[C@H](C(=O)NCC)[C@@H](CO)[C@@H]2Cn3c(ccc(C4=CCCC4)c3=O)[C@@H]21` here?
**A.** -0.389% (inactive)

**Q.** Which inhibition does the source give for `CCC(=O)N1C[C@@H](C)[C@@H](OC)CN(C)C(=O)c2ccc(NC(=O)C3CCCCC3)cc2OC[C@H]1C` here?
**A.** -0.504% (inactive)

**Q.** How did the inhibition turn out when `CC(C)C#Cc1cnc2c(c1)C(=O)N([C@@H](C)CO)C[C@@H](C)[C@@H](CN(C)C(=O)CN1CCOCC1)O2` was run?
**A.** -1.21% (inactive)

**Q.** How did the inhibition turn out when `COCCN(C[C@H]1[C@H](c2ccccc2)[C@@H](CO)N1C(C)=O)C(=O)c1cccnc1` was run?
**A.** 4.64% (inactive)

**Q.** `CN(C)c1ccc2c(c1)[C@H]1C[C@H](CC(=O)NCc3ccc(Cl)cc3)O[C@H](CO)[C@H]1O2` was tested. Which inhibition did it give?
**A.** 0.352% (inactive)

**Q.** How did the inhibition turn out when `O=C(C[C@H]1C[C@H]2c3cc(NC(=O)Nc4ccc(F)cc4)ccc3O[C@H]2[C@@H](CO)O1)NCC1CC1` was run?
**A.** 0.529% (inactive)

**Q.** Which inhibition does the source give for `CCNC(=O)C[C@@H]1CC[C@H](NC(=O)C2CCC2)[C@@H](CO)O1` here?
**A.** 0.933% (inactive)

**Q.** For `CO[C@H](CN(C)S(=O)(=O)c1ccc(Cl)cc1)[C@@H](C)CN(Cc1ccccc1Cl)[C@H](C)CO`, which inhibition is on record?
**A.** -0.783% (inactive)

**Q.** With `COc1cccc(S(=O)(=O)N[C@H]2C=C[C@H](CC(=O)NCc3ccc(Cl)cc3)O[C@@H]2CO)c1` as the molecule, how does the inhibition read?
**A.** -1.44% (inactive)

**Q.** `CCCNC(=O)N(C)C[C@H]1Oc2ncc(C#C[C@@H](C)O)cc2C(=O)N([C@@H](C)CO)C[C@@H]1C` was tested. Which inhibition did it give?
**A.** -0.359% (inactive)

**Q.** `Cc1ccc(S(=O)(=O)N(C)C[C@@H]2Oc3c(NC(=O)C4CC4)cccc3C(=O)N([C@H](C)CO)C[C@H]2C)cc1` was tested. Which inhibition did it give?
**A.** -0.505% (inactive)

**Q.** With `CC(C)CC#Cc1ccc2c(c1)O[C@H](CN(C)Cc1ccccc1F)[C@@H](C)CN([C@@H](C)CO)S2(=O)=O` as the molecule, how does the inhibition read?
**A.** 0.76% (inactive)

**Q.** For `CN1[C@@H]2CN(C(=O)C3CCCCC3)c3ccccc3[C@@H]2[C@@H]1CO`, which inhibition is on record?
**A.** 5.87% (inactive)

**Q.** `CC1(C)CC(=O)C=C(c2ccc(Cl)c(C(F)(F)F)c2)C1` was tested. Which inhibition did it give?
**A.** -0.352% (inactive)

**Q.** With `COc1ccc(NC(=O)Nc2ccc3c(c2)[C@H]2C[C@H](CC(=O)NC4CCCCC4)O[C@H](CO)[C@H]2O3)cc1` as the molecule, how does the inhibition read?
**A.** 0.43% (inactive)

**Q.** Which inhibition does the source give for `Cn1nccc1/C=N\NC(=O)c1ccc(Cl)cc1` here?
**A.** 69.1% (active)

**Q.** For `C[C@H](CO)N1C[C@H](C)[C@H](CN(C)S(=O)(=O)c2ccc(C#N)cc2)Oc2ncc(-c3cccc(F)c3)cc2C1=O`, which inhibition is on record?
**A.** 4.36% (inactive)

**Q.** `Cc1ccc(Cn2c(C)c3cnn(CC(=O)NCCN4CCOCC4)c(=O)c3c2C)cc1` was tested. Which inhibition did it give?
**A.** 11.4% (inactive)

**Q.** `CCCN1C[C@H](C)[C@@H](OC)CN(C)C(=O)c2ccc(NC(=O)c3cnccn3)cc2OC[C@H]1C` was tested. Which inhibition did it give?
**A.** -1.47% (inactive)

From PubChem BioAssay AID602481 (Broad Institute, 2012)
